Laboratory results: PubChem BioAssay (NCATS)
Records with an inconclusive call do not appear. The source made the active and inactive calls. Calls come from the whole dose curve; as a rule, active = well fitted cell-killing curve with a large enough effect; inconclusive = small, poorly fitted or top-dose-only effect, or effect the other way; inactive = no such curve, though single readings can be large or run the other way.

Assays:
[1] = Quantitative High-Throughput drug screen in 47 multiple myeloma cell lines against the NCATS MIPE library collection: KMS28PE_JCRB cell viability assay (AID 1918983); note: nearly all actives have a fitted effect of over 35% in size; note: potency is the fitted concentration of half-maximal effect
Summary of the method: (§1)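 ATP-based CellTiter-Glo luminescence after 48 h drug exposure (37 °C, 5% CO2) of 500 myeloma cells per well. DMSO-only wells set 100% viability, media-only wells 0%; MIPE 4.0 library added by pin tool.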

[2] = Quantitative High-Throughput drug screen in 47 multiple myeloma cell lines against the NCATS MIPE library collection: OCIMY7_PLB cell viability assay (AID 1918987); note: nearly all actives have a fitted effect of over 65% in size; note: potency is the fitted concentration of half-maximal effect
Summary of the method: as §1

[3] = Quantitative High-Throughput drug screen in 47 multiple myeloma cell lines against the NCATS MIPE library collection: XG1_PLB cell viability assay (AID 1919866); note: nearly all actives have a fitted effect of over 35% in size; note: potency is the fitted concentration of half-maximal effect
Summary of the method: as §1

[4] = Quantitative High-Throughput drug screen in 47 multiple myeloma cell lines against the NCATS MIPE library collection: KMS34_JCRB cell viability assay (AID 1918985); note: nearly all actives have a fitted effect of over 40% in size; note: potency is the fitted concentration of half-maximal effect
Summary of the method: as §1

[5] = Quantitative High-Throughput drug screen in 47 multiple myeloma cell lines against the NCATS MIPE library collection: OPM1_PLB cell viability assay (AID 1918989); note: nearly all actives have a fitted effect of over 40% in size; note: potency is the fitted concentration of half-maximal effect
Summary of the method: as §1

[6] = Quantitative High-Throughput drug screen in 47 multiple myeloma cell lines against the NCATS MIPE library collection: SKMM1_PLB cell viability assay (AID 1919863); conditions: SKMM1 myeloma viability, CellTiter-Glo ATP, 48 h; viability: stronger effect = lower value; note: nearly all actives have a fitted effect of over 35% in size; note: potency is the fitted concentration of half-maximal effect; for viability: series mostly up to about 46 µM
Summary of the method: as §1

[7] = Quantitative High-Throughput drug screen in 47 multiple myeloma cell lines against the NCATS MIPE library collection: U266_ATCC cell viability assay (AID 1919864); note: nearly all actives have a fitted effect of over 35% in size; note: potency is the fitted concentration of half-maximal effect
Summary of the method: as §1

[8] = Quantitative High-Throughput drug screen in 47 multiple myeloma cell lines against the NCATS MIPE library collection: XG6_PLB cell viability assay (AID 1919865); note: nearly all actives have a fitted effect of over 40% in size; note: potency is the fitted concentration of half-maximal effect
Summary of the method: as §1

[9] = Quantitative High-Throughput drug screen in 47 multiple myeloma cell lines against the NCATS MIPE library collection: OCIMY5_PLB cell viability assay (AID 1918988); note: nearly all actives have a fitted effect of over 65% in size; note: potency is the fitted concentration of half-maximal effect
Summary of the method: as §1

[10] = Quantitative High-Throughput drug screen in 47 multiple myeloma cell lines against the NCATS MIPE library collection: L363_DSMZ cell viability assay (AID 1918984); note: nearly all actives have a fitted effect of over 40% in size
Summary of the method: as §1

Fc1ccc([C@@H]2CCNC[C@H]2COc2ccc3c(c2)OCO3)cc1
active: Potency [1] 20.9 µM
inactive: Potency [2] | Potency [3]

NCCS(=O)(=O)O
inactive: Potency [1] | Potency [4] | Potency [5] | viability [6] 109% | Potency [7] | Potency [8] | Potency [3]

CCC1(C)CC(=O)NC1=O (configuration not stated)
inactive: Potency [1] | Potency [4] | Potency [2] | Potency [9] | Potency [5] | Potency [7] | Potency [8] | Potency [3]

CC(C(=O)O)c1cccc(C(=O)c2ccccc2)c1 (configuration not stated)
inactive: Potency [1] | Potency [4] | Potency [2] | viability [6] 106% | Potency [7]
active: Potency [9] 20.9 µM | Potency [8] 13.2 µM | Potency [3] 14.8 µM

CC1COc2c(N3CCN(C)CC3)c(F)cc3c(=O)c(C(=O)O)cn1c23 (configuration not stated)
inactive: Potency [1] | Potency [4] | Potency [2] | Potency [5] | viability [6] 135% | Potency [7] | Potency [3]

CN1CCN(C2=Nc3cc(Cl)ccc3Nc3ccccc32)CC1
active: Potency [5] 23.5 µM
inactive: Potency [1] | Potency [2] | Potency [9] | viability [6] 114% | Potency [7]

CCCNCC(O)COc1ccccc1C(=O)CCc1ccccc1 (configuration not stated)
inactive: Potency [1] | Potency [4] | Potency [7] | Potency [8]

CS(=O)(=O)Nc1ccc([N+](=O)[O-])cc1Oc1ccccc1
inactive: Potency [10] | Potency [8] | Potency [3]
active: Potency [1] 0.187 µM | Potency [9] 11.8 µM

CN(C)C(=N)N=C(N)N
active: Potency [1] 0.833 µM
inactive: Potency [2] | Potency [5] | viability [6] 138% | Potency [7]

O=c1c(O)c(-c2ccc(O)c(O)c2)oc2cc(O)cc(O)c12
inactive: Potency [1]
active: Potency [2] 11.8 µM | Potency [5] 20.9 µM | Potency [8] 16.6 µM | Potency [3] 18.7 µM

Nc1ccn([C@H]2CC[C@@H](CO)O2)c(=O)n1
active: Potency [2] 13.2 µM | Potency [8] 10.5 µM
inactive: Potency [1] | viability [6] 109% | Potency [7]

Cc1cc(C(C)(C)C)cc(C)c1CC1=NCCN1
inactive: Potency [1] | Potency [4] | Potency [2] | Potency [5] | viability [6] 116% | Potency [7] | Potency [3]

COc1ccc(C2CNC(=O)C2)cc1OC1CCCC1 (configuration not stated)
active: Potency [8] 20.9 µM
inactive: Potency [1] | Potency [10] | Potency [5] | Potency [7]

Cn1c(=O)c2[nH]cnc2n(C)c1=O
inactive: Potency [1] | Potency [4] | Potency [5] | viability [6] 104%
active: Potency [7] 20.9 µM | Potency [8] 26.4 µM

CC1(C)O[C@H]2CC(=O)OC[C@]23[C@H]2CC[C@@]4(C)[C@H](c5ccoc5)OC(=O)[C@H]5O[C@]54[C@]2(C)C(=O)C[C@@H]13
inactive: Potency [1] | Potency [4] | Potency [8] | Potency [3]

CCN1CCCC1CNC(=O)c1cc(S(=O)(=O)CC)c(N)cc1OC (configuration not stated)
inactive: Potency [1] | Potency [4] | Potency [2] | Potency [9] | Potency [5] | viability [6] 121% | Potency [7] | Potency [8] | Potency [3]

Clc1ccc2nsnc2c1NC1=NCCN1
inactive: Potency [1] | Potency [2] | Potency [5] | Potency [8] | Potency [3]

CC[N+](CC)(CC)CCOc1cccc(OCC[N+](CC)(CC)CC)c1OCC[N+](CC)(CC)CC
inactive: Potency [1] | Potency [4] | Potency [2] | Potency [5] | viability [6] 112% | Potency [7] | Potency [8] | Potency [3]

NCCCCCC(=O)O
inactive: Potency [1] | Potency [10] | Potency [5] | Potency [8] | Potency [3]

CN(C)CCOC(c1ccccc1)c1ccccc1
active: Potency [2] 18.7 µM | Potency [3] 7.43 µM
inactive: Potency [1] | Potency [4] | viability [6] 119%

CC[C@@]1(O)C(=O)OCc2c1cc1n(c2=O)Cc2cc3c(CN(C)C)c(O)ccc3nc2-1
active: Potency [1] 0.935 µM | Potency [4] 3.32 µM | Potency [2] 0.148 µM | Potency [9] 5.9 µM | Potency [5] 9.35 µM | Potency [6] 3.32 µM | Potency [7] 13.2 µM | Potency [8] 0.0132 µM | Potency [3] 0.0743 µM

Cc1ccccc1N1C(=O)c2cc(S(N)(=O)=O)c(Cl)cc2NC1C (configuration not stated)
inactive: Potency [1] | Potency [4] | Potency [9] | Potency [5] | viability [6] 117% | Potency [8] | Potency [3]
active: Potency [7] 3.72 µM

CC12CC3CC(C)(C1)CC(N)(C3)C2
inactive: Potency [1] | viability [6] 125%
active: Potency [2] 23.5 µM | Potency [8] 20.9 µM | Potency [3] 23.5 µM

CN(Cc1cnc2nc(N)nc(N)c2n1)c1ccc(C(=O)N[C@@H](CCC(=O)O)C(=O)O)cc1
active: Potency [1] 16.6 µM | Potency [4] 0.0935 µM | Potency [6] 5.9 µM | Potency [7] 0.148 µM | Potency [8] 0.0469 µM | Potency [3] 0.0372 µM

O=C1N(c2ccccc2)c2ccccc2C1(Cc1ccncc1)Cc1ccncc1
active: Potency [9] 37.2 µM | Potency [3] 18.7 µM
inactive: Potency [1] | Potency [4] | Potency [5] | viability [6] 122% | Potency [7]
